# Screening results deposited in PubChem by DiRusso Lab, Biochemistry Department, University of Nebraska.
# Chlamy TAG = inducers of triacylglycerol accumulation in Chlamydomonas reinhardtii algae; actives 0.84% (n = 44,000); Chlamydomonas reinhardtii TAG, Nile Red fluorescence, 72 h; calls only at 10 µM (by protocol); call rule not given here;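 note: hits raise Nile Red signal meaning more stored TAG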
# Numbers without * were called inactive; i = inactive; + = active, no number. Shown is part of a subset that was picked to be rich in hits.
SMILES,Chlamy TAG
O=C(COc1ccccc1Cl)Nc1ccc(F)c(Cl)c1,i
Cc1ccc(NC(=O)CN2CCN(c3ccc(F)cc3)CC2)cc1,i
C/C(=C\C(=O)c1ccccc1)Nc1ccc(C)cc1,i
NNC(=O)CNC(c1ccccc1)c1cc(Br)ccc1NC(=O)CN1CCOCC1 (stereo not drawn),i
NS(=O)(=O)c1ccc(CNC(=O)c2cc(-c3ccc4c(c3)OCO4)nc3ccccc23)cc1,i
CCOc1cc(CN2CCN(c3ccc(F)cc3)CC2)ccc1OC,i
Brc1cccc(OCCCCN2CCCC2)c1,i
O=C(O)CNC(=O)NC12CC3CC(CC(C3)C1)C2,i
Cc1ccc(C(=O)c2ccc(N3CCCC3)c([N+](=O)[O-])c2)cc1,i
CC1CCN(S(=O)(=O)c2ccc(Cl)c(C(=O)Nc3cccc([N+](=O)[O-])c3)c2)CC1,i
COc1ccc(C(=O)c2ccc(N3CCOCC3)c([N+](=O)[O-])c2)cc1,i
CSCCC(N=C1NC(C)(C)Cc2ccccc21)C(=O)O (stereo not drawn),i
O=[N+]([O-])c1ccccc1S(=O)(=O)N1CCN(C2CCN(Cc3ccccc3)CC2)CC1,+
COc1cc(C)nc(NCc2ccccc2)n1,+
c1coc(CN2CCN(C3CC4CCC3C4)CC2)c1 (stereo not drawn),i
C#CCN1C(=O)C(=O)c2cc(Br)ccc21,i
O=C(Nc1ccc(Br)cc1F)c1c(F)c(F)c(F)c(F)c1F,i
CCOc1cc(C(=O)Nc2ccccc2-c2ccccc2)cc(OCC)c1OCC,i
Cc1ccc(NC(=O)CSc2nnc(-c3ccc(Cl)cc3Cl)n2N)c(C)c1,+
CC(C)(C)c1ccc(C(=O)N2CCCCCC2)cc1,i
Ic1ccc(OCCCn2ccnc2)cc1,i
COc1ccc(CN(C)C2CCN(C)CC2)c(OC)c1OC,i
Clc1ccc(OCCCCN2CCCC2)c(Br)c1,+
Cc1cc(N2CCN(C(=O)c3ccc(Cl)c(Cl)c3)CC2)c(F)cc1[N+](=O)[O-],i
Cc1cccc(C(=O)Nc2ccc(C#N)cc2)c1,i
SMILES,Chlamy TAG
COc1cccc(N2CCN(Cc3ccco3)CC2)c1,i
CC1CCCCN1S(=O)(=O)c1ccc(C(=O)Nc2ccc([N+](=O)[O-])cc2)cc1 (stereo not drawn),i
O=C(c1ccc(F)cc1)N1CCCCCC1,i
Clc1ccc(CN2CCCCCC2)cc1,+
N#CCN(CC#N)S(=O)(=O)c1ccc(Br)cc1,i
COc1cc(C)c(CN2CCN(Cc3ccc4c(c3)OCO4)CC2)cc1C,+
Clc1cc(Br)ccc1OCCCN1CCOCC1,+
c1cc2c(cc1CNC1CCCCC1)OCO2,i
COc1ccccc1NC(=O)Nc1cccc(Cl)c1,i
C=CCN1C(=O)C(=O)c2cc(Br)ccc21,+
Cc1ccnc(NC(=O)Nc2ccc(Cl)cc2)c1,i
COc1cc(CN2CCN(c3ccc(Cl)cc3)CC2)c([N+](=O)[O-])cc1OC,i
c1ccc(CN2CCN(C3CC4CCC3C4)CC2)cc1 (stereo not drawn),+
C(#CC12CC3CC(CC(C3)C1)C2)CN1CCOCC1,+
CCC(C)c1ccccc1OCCN1CCCC1 (stereo not drawn),i
CCOc1ccc(C(=O)NCCC(=O)O)cc1,i
OCC1CCCN1C1C2CC3CC(C2)CC1C3 (stereo not drawn),i
Cc1cccc(OCC(=O)Nc2cccc3c2CCCC3)c1,i
Cc1ccc(C(C)(C)C)c(OCCCCN2CCN(C)CC2)c1,i
O=C(Nc1cccc(F)c1)c1ccccc1Br,i
CN(C)c1ccc(NC(=O)Nc2ccc3nc(-c4ccccn4)c(-c4ccccn4)nc3c2)cc1,+
O=C(COc1ccc(Cl)cc1Cl)Nc1ccccc1I,i
CC(CC(=O)N1CCc2ccccc2C1)c1ccccc1 (stereo not drawn),i
CCCCOc1ccc(NC(=O)c2ccc(F)cc2)cc1,i
CC(=O)Nc1nnc(SCC(=O)c2ccc(Br)cc2)s1,i
SMILES,Chlamy TAG
O=C(CN1CCCCC1)Nc1ccccc1NC(=O)CN1CCCCC1,i
COc1ccc(-c2nc(N)sc2C)c(OC)c1,i
OC1CCN(CC2CC3C=CC2C3)CC1 (stereo not drawn),i
CCC(C)c1ccccc1OCCNC(C)C (stereo not drawn),i
COc1ccc(C(C)=O)cc1Cc1c(O)nc(SC)[nH]c1=O,i
Cc1ccc(C(=O)Nc2sc3c(c2C(N)=O)CCC(C)C3)o1 (stereo not drawn),i
CS(=O)(=O)N(Cc1ccccc1Cl)c1ccc(C(=O)Nc2cccnc2)cc1,i
CCOc1cc(C(=O)Nc2ccccc2I)cc(OCC)c1OCC,i
CC(=O)Nc1ccccc1NC(=O)c1ccc(C)cc1Cl,i
O=[N+]([O-])c1ccc(CN2CCN(C3CC4CCC3C4)CC2)cc1 (stereo not drawn),+
O=[N+]([O-])c1ccc(OCCCCN2CCOCC2)cc1,+
COc1cc(NC(=O)CC2Sc3ccccc3NC2=O)c(OC)cc1Cl (stereo not drawn),i
COc1ccc(OCCCCN2CCCCC2)cc1,i
Brc1ccc(C2=CSC3=NCCN23)cc1,i
CC(=O)c1cccc(NC(=O)c2cc(Br)ccc2Cl)c1,i
COc1cccc(N2C(=O)CC(N3CCN(c4ccccc4)CC3)C2=O)c1 (stereo not drawn),i
